Assay results: PubChem BioAssay (NCI)
Compounds without any hit were thinned out: in the full panel of roughly 79,000, 15% have a hit. Unmarked numbers belong to inactive results. Calls of active or inactive are those of the source. Rule as the data show it: active = growth inhibition above about 70%; inactive = the rest.

Experiments:
[1] = NCI Yeast Anticancer Drug Screen. Data for the rad50 strain (AID 155);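 also: 0% = growth of vehicle-only cultures of the same strain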; settings: S. cerevisiae rad50 strain growth inhibition, active compounds read high
Method in brief: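 Yeast carrying a defined DNA repair defect were exposed to test compounds, and growth was compared with vehicle-treated controls to give percent inhibition.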

[2] = NCI Yeast Anticancer Drug Screen. Data for the mec2-1 strain (AID 157); settings: S. cerevisiae mec2-1 strain, active compounds read high
Method in brief: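 Growth inhibition is read against vehicle-treated controls after compound exposure of the mec2-1 yeast strain, which is defective in DNA damage repair or cell cycle control.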

[3] = NCI Yeast Anticancer Drug Screen. Data for the sgs1 mgt1 strain (AID 161);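 also: 0% = growth of cultures given vehicle only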; settings: S. cerevisiae sgs1 mgt1 strain, active compounds read high
Method in brief: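 This yeast growth screen uses a strain with defined DNA-repair lesions; compound-treated growth is compared with vehicle-treated growth.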

[4] = NCI Yeast Anticancer Drug Screen. Data for the cln2 rad14 strain (AID 165);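 also: 0% = growth equal to vehicle treated cultures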; settings: S. cerevisiae cln2 rad14 strain, active compounds read high
Method in brief: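 Growth inhibition, relative to vehicle-treated controls, is the read-out. The test organism is a yeast strain with defined genetic alterations, cln2 rad14.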

[5] = NCI Yeast Anticancer Drug Screen. Data for the bub3 strain (AID 167); settings: S. cerevisiae bub3 mutant strain, active compounds read high
Method in brief: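 Compounds were applied to a genetically altered yeast strain carrying a cell-cycle control defect. Growth inhibition was scored against vehicle-treated controls.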

[6] = NCI Yeast Anticancer Drug Screen. Data for the mlh1 rad18 strain (AID 175); settings: S. cerevisiae mlh1 rad18 strain growth inhibition, active compounds read high
Method in brief: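 Cells of a genetically altered yeast strain, deficient in DNA damage repair, were treated with compound. Their growth was then compared with that of vehicle-treated cultures to give inhibition.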

[7] = at 5.0 µM (retest, dose inferred, filed as 0.5)
[8] = at 50.0 µM (retest, dose inferred, filed as 5.0)

| Structure (SMILES) | growth inhibition [1, 7] [%] | growth inhibition [1, 8] | growth inhibition ([1]; at 50.0 µM) | growth inhibition [2, 7] [%] | growth inhibition [2, 8] | growth inhibition ([2]; at 50.0 µM) | growth inhibition [3, 7] [%] | growth inhibition [3, 8] | growth inhibition ([3]; at 50.0 µM) | growth inhibition [4, 7] [%] | growth inhibition [4, 8] | growth inhibition ([4]; at 50.0 µM) | growth inhibition [5, 7] [%] | growth inhibition [5, 8] | growth inhibition ([5]; at 50.0 µM) | growth inhibition [6, 7] [%] | growth inhibition [6, 8] | growth inhibition ([6]; at 50.0 µM) |
| --- | --- | --- | --- | --- | --- | --- | --- | --- | --- | --- | --- | --- | --- | --- | --- | --- | --- | --- |
| O=C1c2ccccc2C(c2ccccc2)(c2ccccc2)N1c1ccccc1 | 3 | 79% (active) | 97% (active) | -1 | 80% (active) | 96.5% (active) | 28 | 90% (active) | 95.6% (active) | 18 | 69% | 91.3% (active) | 5 | 81% (active) | 95.7% (active) | 57 | 89% (active) | 95.6% (active) |
| Cc1ccc(-c2c3c(cc4cc(C)ccc24)C(=O)OC3=O)cc1 | 12 | 26% | 14.8% | -2 | 12% | 6.85% | -1 | 27% | 17.9% | 4 | 6% | 15.2% | 1 | 4% | 15.8% | -2 | 25% | 32.9% |
| CCCCCCCCCCCCCC(=O)N1CCOCC1 | 0 | 99% (active) | 97.8% (active) | -3 | 100% (active) | 99.7% (active) | -3 | 99% (active) | 98% (active) | -1 | 99% (active) | 96.5% (active) | 4 | 99% (active) | 99.6% (active) | 7 | 99% (active) | 99.3% (active) |
| O=C1Nc2ccccc2/C1=N\N=c1/scc(-c2ccccc2)n1-c1ccccc1 | 13 | 72% (active) | 59.5% | 5 | 74% (active) | 74.5% (active) | 8 | 61% | 62.1% | 10 | 90% (active) | 62.6% | 9 | 87% (active) | 51.7% | 9 | 78% (active) | 88.5% (active) |
| Cc1ccsc1/C=N/Nc1ccc2ccccc2n1 | 30 | 72% (active) | 78% (active) | 20 | 74% (active) | 59.5% | 44 | 97% (active) | 86.8% (active) | 47 | 91% (active) | 50.6% | 42 | 95% (active) | 79% (active) | 25 | 84% (active) | 23.4% |
| O=[N+]([O-])c1cc2cccnc2c2ncccc12 | -8 | -15% | 63% | -43 | -18% | 41.1% | -5 | 20% | 81.2% (active) | -8 | 21% | 62.2% | -21 | -86% | 34.4% | 4 | 22% | 76.2% (active) |
| C/C=C(\C)C(=O)OC1C(C)C2(O)C(C=C(CO)CC3(O)C(=O)C(C)=CC32)C2C(C)(C)C12OC(=O)CCCCCCCCC (configuration not stated) | 0 | 85% (active) | 79% (active) | -3 | 90% (active) | 84.1% (active) | -15 | 89% (active) | 83.4% (active) | 24 | 86% (active) | 75.7% (active) | 33 | 89% (active) | 80.9% (active) | 22 | 86% (active) | 81.6% (active) |
| CC(C)c1ccc(C(=O)OC2CCCCC2)cc1 | 7 | 97% (active) | 73.3% (active) | 8 | 100% (active) | 9.4% | 7 | 96% (active) | 46% | 4 | 98% (active) | 58.1% | 1 | 100% (active) | 88.7% (active) | 2 | 96% (active) | 62.2% |
| Nc1c(O)c(Cl)cc(Cl)c1Cl | 4 | 94% (active) | 96.2% (active) | -4 | 95% (active) | 98.9% (active) | 1 | 80% (active) | 96.6% (active) | -3 | 70% (active) | 74.6% (active) | 5 | 96% (active) | 98.4% (active) | -1 | 93% (active) | 99% (active) |
